Only some compounds are listed: those with a hit (about 12% of all), similar ones and a draw of the others.
HP1b chromo inh: HP1-beta chromodomain-methylated histone interaction inhibition. AlphaScreen HP1-beta / biotin-H3K9me3 peptide binding. 390,000 compounds, 0.56% hits. Potency, µM (doses to about 114 µM), for inactives: at the top dose activity change, negative = inhibition, actives largely listed as inhibitors. P83916. AID 540317; further: nearly all actives have a fitted effect of over 70% in size
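AlphaScreen: HP1-beta (50 nM) preformed 30 min with biotin-H3(1-18)K9me3 peptide (50 nM) in PBS pH 7.4, 0.01% Tween-20. Compound added for 30 min at RT, then streptavidin donor/nickel chelate acceptor beads (10 ug/mL) for 30 min.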
Sfp PPTase inh: Sfp phosphopantetheinyl transferase inhibition; Potency, µM, inactives show largest response in the series, negative = inhibition, hits mostly inhibitors; Q9F4F7; Biochemical Sfp PPTase activity, qHTS; 310,000 compounds, 3.5% hits; AID 1490;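 further: the enzyme is Sfp with the accession as filed and its product quenches rhodamine fluorescence; 0% = enzyme reaction without inhibitor and -100% = no enzyme wells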
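Fluorescence-quenching assay: 15 nM Sfp-PPTase preincubated 15 min at room temperature with compound, then 5 uM rhodamine-CoA and 12.5 uM BHQ-2-labelled YbbR peptide added. Fluorescence (ex 525/em 598 nm) read at start and after 30 min; difference gives rate.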
JMJD2A Tudor inh: blocks the human JMJD2A Tudor domain. O75164. AlphaScreen JMJD2A-Tudor / H3K4me3 peptide binding. Potency, µM (doses to about 114 µM), without a hit: at the top dose activity change, negative = inhibition, usual class: inhibitors. 390,000 compounds, 4.4% hits. AID 504339; further: on the % scale 0 is the no-effect control and ±100 the full control effect; nearly all actives have a fitted effect of over 50% in size
BAZ2B inh: inhibitors of human BAZ2B bromodomain; Q9UIF8; 360,000 compounds, 4.4% hits; Potency, µM (titrated, usually from 114 µM), without a hit: at the top dose activity change, negative = inhibition, hits mostly inhibitors; AlphaScreen BAZ2B-H3K14Ac peptide displacement; further: on the % scale 0 is the no-effect control and ±100 the full control effect; nearly all actives have a fitted effect of over 60% in size
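BAZ2B (50 nM) with biotin-H3(5-23)K14Ac peptide (50 nM) in PBS pH 7.4, 0.01% Tween-20, preformed 30 min, then compound 30 min at room temperature; top concentration 110uM. AlphaScreen streptavidin donor/nickel chelate acceptor beads (10 ug/mL final), 20 min dark, signal read.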
G9a block: inhibitors of human histone lysine methyltransferase G9a. Q96KQ7. G9a H3K9 monomethylation, AlphaScreen, 2 h. Potency, µM (doses to about 102 µM), without a hit: at the highest dose activity, negative = inhibition, most hits filed as inhibitors. 350,000 compounds, 8.8% hits; further: on the % scale 0 is the no-effect control and ±100 the full control effect; nearly all actives have a fitted effect of over 75% in size
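AlphaScreen detection with an anti-monomethyl H3K9 antibody quantified product after a 2 h room-temperature reaction containing 500 nM biotinylated H3K9 peptide, 20 µM SAM and 20 nM enzyme, which had been preincubated 15 min with compound.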
L3MBTL1 inh: L3MBTL1 (human) inhibition. 230,000 compounds, 0.66% hits. Potency, µM (titrated, usually from 57.1 µM), without a hit: top-dose activity, negative = inhibition, actives largely listed as inhibitors. AlphaScreen L3MBTL1–H3K9me1 peptide binding. Q9Y468; further: on the % scale 0 is the no-effect control and ±100 the full control effect; nearly all actives have a fitted effect of over 60% in size
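L3MBTL1 50 nM + b-AHA-H3(1-15)K9me1 75 nM, 30 min RT; compound added, 30 min RT; streptavidin donor/Ni-chelate acceptor beads 10 ug/mL each final, 30 min RT dark; AlphaScreen read.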
* = called active by the depositor; [ ] = dose if it differs, or a comment. The call rests on the fitted dose curve; in most records, active means well fitted curve in the direction sought with a large enough effect; inconclusive means small, poorly fitted or top-dose-only effect, or another doubt; inactive means no such curve, though single readings can be large; an effect the other way counts as inactive or inconclusive. Potency means the concentration at half of the fitted maximal effect.

CCOc1ccccc1Nc1nnc(SCC(=O)Nc2nc(-c3ccc(OC)cc3)cs2)s1 was read as HP1b chromo inh 33%, Sfp PPTase inh 8%, JMJD2A Tudor inh inconclusive, BAZ2B inh -9%, G9a block 8.9µM* and L3MBTL1 inh 1%.
Screening CCOC(=O)/C=C1/N(C)c2ccccc2C1(C)C returned HP1b chromo inh 35%, Sfp PPTase inh 4%, JMJD2A Tudor inh -7%, BAZ2B inh -18% and G9a block 4%.
Screening O=C(COC(=O)c1cc(S(=O)(=O)N2CCc3ccccc3C2)ccc1Cl)NCc1ccco1 returned HP1b chromo inh inconclusive, Sfp PPTase inh 45µM*, JMJD2A Tudor inh 79µM*, BAZ2B inh inconclusive and G9a block 40µM*.
For CNC(=O)c1cc2n(n1)CCCN(Cc1ccc(F)cc1)C2=O the results were HP1b chromo inh 35%, JMJD2A Tudor inh 11%, BAZ2B inh 1% and G9a block -2%[12.7 µM].
CCSc1ccc(-c2ccco2)nn1 was read as HP1b chromo inh 19%, Sfp PPTase inh 14µM*, JMJD2A Tudor inh -17%, BAZ2B inh -25% and G9a block 18µM*.
COc1ccc(C2c3c(nc(CCCc4ccccc4)[nH]c3=O)Oc3ccc4ccccc4c32)cc1OC (centres undefined) was read as JMJD2A Tudor inh -33%.
O=[N+]([O-])c1cccc(/C=N/NS(=O)(=O)c2ccccc2)c1 was read as HP1b chromo inh 50%, Sfp PPTase inh 0%, JMJD2A Tudor inh -19%, BAZ2B inh -7% and L3MBTL1 inh 9%.

Compound activity deposited in PubChem by National Center for Advancing Translational Sciences (NCATS).
